These results are taken from the antibiotic and cytotoxicity screens of Wong et al. (2023).

Screen size: about 39,000 compounds; about 3,300 (8.5%) were called active. The sample holds actives, similar compounds and a random draw of the others, so the mix is not that of the screen.

In the experiment the test system is HepG2. The experiment can be described thus: cytotoxicity call (relative viability < 0.9). As to conditions: 10 µM.
For the compound `O=c1c2ccccc2oc2ccc(O)cc12`, the cytotoxicity call was “inactive”.
For `C[C@@H]1CN([C@@H](C)CO)C(=O)c2cc(NS(=O)(=O)c3ccc(Cl)cc3)ccc2O[C@@H](C)CCCCO[C@H]1CN(C)Cc1ccc(C(=O)O)cc1`, the cytotoxicity call was “inactive”.
With `O=C1OCC=C[C@H]2O[C@@]34C=CCN(c5ccc6ccccc6c5)C(=O)[C@H]3N(CCCCCO)C(=O)[C@@H]4[C@@H]12` the entry was “inactive”; with `CO[C@H]1CN(C)C(=O)c2ccc(NC(=O)C3CC3)cc2OC[C@@H](C)N(C(=O)CN2CCOCC2)C[C@H]1C`, “inactive”; with `CCCN1CCC2(CC1)NC(=O)N(CC(=O)N1CCN(C(=O)OCC)CC1)C2=O`, “inactive”.
With `O=C(C[C@H]1CC=CC[C@H](Cc2ccc(F)cc2)C(=O)OC[C@@H](Cc2c[nH]c3ccccc23)NC1=O)NCCO` the entry was “inactive”; with `O=C(C[C@@H]1C=C[C@H](NC(=O)c2cccc(F)c2)[C@H](CO)O1)NCCN1CCCC1`, “inactive”.
With `C[C@H]1CN([C@@H](C)CO)C(=O)c2cc(NC(=O)Nc3ccc(F)cc3)ccc2O[C@H]1CN(C)Cc1ccc(C(F)(F)F)cc1` the entry was “inactive”.
As for `C[C@@H]1CN([C@H](C)CO)C(=O)Cc2cc(NC(=O)Nc3ccc4c(c3)OCO4)ccc2O[C@H]1CN(C)Cc1ccc(-c2ccccc2)cc1`, the cytotoxicity call was “inactive”.
With `C[C@H]1CCCCO[C@@H](CN(C)Cc2ccncc2)[C@@H](C)CN([C@@H](C)CO)C(=O)c2cc(NC(=O)Nc3ccc(C(F)(F)F)cc3)ccc2O1` the entry was “inactive”; with `COCCN1C[C@H]2[C@@H](OC)CCN(S(=O)(=O)c3cn(C)cn3)[C@H]2C1`, “inactive”.
Take `CC(C)NC(=O)N(C)C[C@H]1Oc2cc(C#Cc3cccc(F)c3)ccc2S(=O)(=O)N([C@@H](C)CO)C[C@H]1C`: the cytotoxicity call is “inactive”.
With `Cc1ccc(S(=O)(=O)N2C[C@@H](O)COC[C@@H]3O[C@@H](CC(=O)NCc4ccc5c(c4)OCO5)CC[C@H]32)cc1` the entry was “inactive”; with `COc1ccc(S(=O)(=O)N(C)C[C@H]2OCCCC[C@@H](C)Oc3ccc(NC(=O)c4ccccc4)cc3C(=O)N([C@@H](C)CO)C[C@H]2C)cc1`, “inactive”; with `C[C@H]1CN([C@@H](C)CO)C(=O)Cc2cc(NC(=O)Nc3ccc(F)cc3)ccc2O[C@@H]1CN(C)CC1CCCCC1`, “active”.
With `Cc1ccc(S(=O)(=O)N(C)C[C@H]2Oc3ccc(NC(=O)Nc4ccc(C(F)(F)F)cc4)cc3C(=O)N([C@H](C)CO)C[C@H]2C)cc1` the entry was “active”.
With `O=C(C[C@@H]1CC=CCC[C@@H](Cc2ccc(F)cc2)C(=O)OC[C@H](Cc2c[nH]c3ccccc23)NC1=O)N[C@H](CO)Cc1ccccc1` the entry was “active”; with `COc1ccc(NC(=O)N(C)C[C@H]2OCCCC[C@H](C)Oc3ccc(NC(=O)Nc4c(C)noc4C)cc3C(=O)N([C@H](C)CO)C[C@@H]2C)cc1`, “inactive”; with `C[C@@H]1CN([C@H](C)CO)C(=O)c2cc(NS(=O)(=O)c3ccc(Cl)cc3)ccc2O[C@@H](C)CCCCO[C@H]1CN(C)Cc1ccc(C(F)(F)F)cc1`, “active”.
In the case of `C[C@@H]1CN([C@@H](C)CO)C(=O)c2cc(NC(=O)Nc3cccc4ccccc34)ccc2O[C@H]1CN(C)Cc1ccc(-c2ccccc2)cc1`, the cytotoxicity call was “inactive”.
With `Cc1noc(C)c1S(=O)(=O)Nc1ccc2c(c1)C(=O)N([C@H](C)CO)C[C@H](C)[C@@H](CN(C)Cc1ccc(C(=O)O)cc1)O2` the entry was “inactive”; with `C[C@@H]1CN([C@@H](C)CO)C(=O)Cc2cc(NS(=O)(=O)c3ccc(F)cc3)ccc2O[C@@H]1CN(C)S(=O)(=O)c1ccc(F)cc1`, “inactive”.
With `CC(C)NC(=O)Nc1ccc2c(c1)C(=O)N([C@@H](C)CO)C[C@@H](C)[C@H](CN(C)C(=O)Nc1ccc(F)cc1)OCCCC[C@H](C)O2` the entry was “inactive”.
With `C[C@@H]1CN([C@@H](C)CO)C(=O)c2cc(NC(=O)Cc3ccccc3)ccc2O[C@@H](C)CCCCO[C@@H]1CN(C)C(=O)NC1CCCCC1` the entry was “inactive”.
With `COc1cc(-c2coc3cc(OCc4ccccc4)c(OC)c(O)c3c2=O)cc(OCc2ccccc2)c1OC`, the cytotoxicity call was “inactive”.
For the compound `C[C@@H]1CN([C@@H](C)CO)C(=O)Cc2cc(NC(=O)Nc3ccccc3)ccc2O[C@@H]1CN(C)Cc1ccc(-c2ccccc2)cc1`, the cytotoxicity call is “inactive”.
With `C=CC[C@@H](CC(=O)N[C@H](CO)Cc1ccccc1)C(=O)N[C@H](COC(=O)[C@@H](CC=C)Cc1ccc(F)cc1)Cc1c[nH]c2ccccc12` the entry was “inactive”.
With `C[C@H](CO)N1C[C@H](C)[C@H](CN(C)C(=O)NC2CCCCC2)OCCCC[C@H](C)Oc2ccc(NC(=O)NC3CCCCC3)cc2C1=O` the entry was “inactive”.
With `COc1ccc(S(=O)(=O)Nc2ccc3c(c2)C(=O)N([C@H](C)CO)C[C@@H](C)[C@H](CN(C)C(=O)C2CCCCC2)OCCCC[C@@H](C)O3)cc1` the entry was “inactive”.
For the compound `COc1ccc(CN(C)C[C@H]2OCCCC[C@@H](C)Oc3ccc(NC(=O)C4CCCCC4)cc3C(=O)N([C@H](C)CO)C[C@H]2C)cc1`, the cytotoxicity call was “inactive”.
With `Cc1cc(C(=O)Nc2cccc3c2O[C@@H](CN(C)C(=O)Nc2ccc4c(c2)OCO4)[C@H](C)CN([C@@H](C)CO)C3=O)n(C)n1` the entry was “inactive”; with `CCCNC(=O)N(C)C[C@@H]1Oc2cc(-c3ccc(C)cc3)ccc2S(=O)(=O)N([C@H](C)CO)C[C@@H]1C`, “inactive”; with `COc1ccc([C@@H]([C@H](Cc2ccccc2)OC(C)=O)N2C[C@@H]3[C@H]([C@@H]2Cc2ccccc2)N(C)O[C@@]3(O)[C@@H](O)c2ccccc2)cc1`, “inactive”.
Turning to `COc1ccc([Si](C)(C)[C@@H]2[C@@H](CCO)O[C@]3(C(=O)N(Cc4ccc(N5C(=O)c6cccc7cccc5c67)cc4)c4ccccc43)[C@H]2C)cc1`, the cytotoxicity call is “active”.
With `O=C(CSc1nnc[nH]1)C1CC1` the entry was “inactive”.
With `C[C@@H]1CN([C@H](C)CO)C(=O)c2cc(NC(=O)CCC(F)(F)F)ccc2O[C@@H](C)CCCCO[C@H]1CN(C)Cc1ccc(Cl)c(Cl)c1` the entry was “active”; with `CC(C)NC(=O)N(C)C[C@H]1Oc2ccc(NC(=O)CCC(F)(F)F)cc2CC(=O)N([C@H](C)CO)C[C@H]1C`, “inactive”.
Turning to `CN1CCN(C(=O)C[C@H]2CC[C@H]3[C@@H](COC[C@@H](O)CN3C(=O)C3CC3)O2)CC1`, the cytotoxicity call was “inactive”.
With `CC[C@@H](C)[C@H]1O[C@@]2(CC[C@@H]1C)C[C@H]1C[C@@H](CC=C(C)[C@@H](O[C@H]3C[C@@H](OC)[C@@H](O[C@H]4C[C@@H](OC)[C@@H](O)[C@@H](C)O4)[C@@H](C)O3)[C@@H](C)C=CC=C3CO[C@H]4[C@@H](O)C(C)=C[C@@H](C(=O)O1)[C@]34O)O2.CO[C@H]1C[C@@H](O[C@@H]2[C@@H](OC)C[C@@H](O[C@@H]3C(C)=CC[C@@H]4C[C@@H](C[C@@]5(CC[C@@H](C)[C@H](C(C)C)O5)O4)OC(=O)[C@@H]4C=C(C)[C@H](O)[C@@H]5OCC(=CC=C[C@@H]3C)[C@@]45O)O[C@@H]2C)O[C@@H](C)[C@@H]1O` the entry was “active”; with `CC(C)[C@@H](CC[C@@H](C)[C@H]1CC[C@H]2[C@@H]3[C@H](O)C[C@H]4C[C@@H](NCCCNCCCCN)CC[C@]4(C)[C@H]3CC[C@]12C)OS(=O)(=O)O`, “active”; with `CC=CCC(C)C(O)C1C(=O)NC(CC)C(=O)N(C)CC(=O)N(C)C(CC(C)C)C(=O)NC(C(C)C)C(=O)N(C)C(CC(C)C)C(=O)NC(C)C(=O)NC(C)C(=O)N(C)C(CC(C)C)C(=O)N(C)C(CC(C)C)C(=O)N(C)C(C(C)C)C(=O)N1C` (stereo not given), “active”.
With `CC(C)C(=O)N1CC[C@H]2CN(CC(=O)N(C)C)S(=O)(=O)[C@@H]2CC1` the entry was “inactive”.
On to `C[C@H]1CN([C@@H](C)CO)C(=O)c2cc(C#Cc3ccccc3F)cnc2O[C@@H]1CN(C)S(=O)(=O)c1ccccc1F`, for which the cytotoxicity call is “inactive”.
With `Cc1ccc(S(=O)(=O)N(C)C[C@H]2Oc3ccc(NS(=O)(=O)c4cccs4)cc3C(=O)N([C@@H](C)CO)C[C@H]2C)cc1` the entry was “inactive”; with `C[C@@H]1CN([C@@H](C)CO)C(=O)c2cc(NC(=O)Nc3cccc4ccccc34)ccc2O[C@H]1CN(C)Cc1ccccc1`, “inactive”.
With `C[C@@H]1CN([C@@H](C)CO)C(=O)c2cc(NC(=O)Nc3ccc(F)cc3)ccc2O[C@@H]1CN(C)Cc1ccc(C(F)(F)F)cc1` the entry was “active”; with `COc1cc(N2CCC(N(C)C)CC2)ccc1Nc1ncc(Cl)c(Nc2ccccc2P(C)(C)=O)n1`, “active”; with `CC(C)NC(=O)Nc1ccc2c(c1)C(=O)N([C@H](C)CO)C[C@@H](C)[C@H](CN(C)S(=O)(=O)c1cccs1)O2`, “inactive”.
As to `COc1ccc(NC(=O)Nc2ccc3c(c2)C(=O)N([C@@H](C)CO)C[C@@H](C)[C@H](CN(C)Cc2ccc(C(F)(F)F)cc2)OCCCC[C@@H](C)O3)cc1`, the cytotoxicity call is “active”.
With `O=C(O)C=Cc1ccc(Cn2ccnc2)cc1` the entry was “active”; with `CNC(=O)c1ccc2c(c1)OCO2`, “inactive”; with `CNCCC(Oc1ccccc1C)c1ccccc1.Cl` (stereo not given), “inactive”.
For the compound `C[C@H]1OC(=O)CC[C@@H](O)/C=C/[C@@H](O)[C@@H]1O`, the cytotoxicity call was “inactive”.
With `CC(=O)N[C@H]1[C@H](O[C@H]2CC[C@]3(C)[C@H]4CC=C5[C@@H]6CC(C)(C)CC[C@]6(C(=O)O[C@H]6OC[C@@H](O)[C@@H](O)[C@@H]6O)[C@@H](O)C[C@@]5(C)[C@]4(C)CC[C@H]3C2(C)C)O[C@H](CO[C@H]2OC[C@@H](O)[C@@H](O[C@H]3OC[C@@H](O)[C@@H](O)[C@@H]3O)[C@@H]2O)[C@@H](O[C@@H]2O[C@@H](C)[C@H](O)[C@@H](O)[C@H]2O[C@@H]2O[C@@H](C)[C@H](O)[C@@H](O)[C@H]2O)[C@@H]1O` the entry was “active”; with `COC1CC(OC2C(C)OC(OC3C(C)=CCC4CC(CC5(C=CC(C)C(C6CCCCC6)O5)O4)OC(=O)C4C=C(C)C(O)C5OCC(=CC=CC3C)C45O)CC2OC)OC(C)C1O` (stereo not given), “inactive”.
